The values that follow come from PubChem BioAssay (NCI).

This is part of a sample that, as a whole, favours compounds with a hit. Of some 83,000 tested, about 20% had one in any assay.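 96-well plates, one dose, 48 hours. Percent growth reported; active if below 10.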 Unmarked numbers belong to inactive results. Calls of active or inactive are those of the source.

The test system of this experiment is HL-60(TB) leukemia. Description: NCI-60 one-dose screen, 48 h (100 = growth as untreated, 0 = no growth, -100 = all killed). Particulars: 10 µM unless noted.
With `CC(C)CN(C(=O)c1ccc(Cl)cc1)c1c(N)n(CC(C)C)c(=O)[nH]c1=O`, the growth is 90.8%.

Consider `CCc1ccc(Nc2cc(C)c3ccc(O)cc3n2)cc1`, for which the growth is 33.9%. Turning to `Ic1ccc(SSc2ccc(I)cc2)cc1`, the growth was 80.4%. To `COc1ccc(Cl)cc1Nc1nc(C(F)(F)F)ccc1C(=O)NN` belongs 23.3%. Take `COc1ccc(/C=N/C2=C(C#N)C(c3ccc(N(C)C)cc3)c3ccc4ccccc4c3O2)cc1` (stereo unspecified): the growth was 19.6%. In the case of `CCSc1ccnc(N)n1` it was 108%; in that of `CCc1c(C)c2ccc(OCC(=O)N=Nc3c(O)[nH]c4ccccc34)c(C)c2oc1=O`, -22.3% (active).

As for `CN(C)c1ccc(-c2c(C#N)c(N)n3nc(N)c(C#N)c3c2C#N)cc1`, the growth was 95.7%. To `O=C1c2c(O)cc(O)cc2OC(c2ccc(O)c(O)c2)C1O` (stereo unspecified) belongs 110%.

For `O=C1NCCN1/N=C/c1c(Cl)n(Cc2ccc(Cl)cc2)c2ccccc12`, the growth is 74.4%. To `CCOC(=O)c1c2c(n3c1NCC3)-c1ccccc1C2=O` belongs 86.8%; to `O=C1CSC(c2ccccc2O)N1c1nnc(Cn2ccnc2)o1` (stereo unspecified), 24.9%. To `F` belongs 28.1% [6.87 mM]. To `CCCCCCNC(=O)Oc1ccc(/C(=C(\C)c2ccccc2)c2ccc(OCCN3CCCCC3)cc2)cc1` belongs 31.1%; to `Nc1nc(N)c(-c2ccc(Cl)cc2)c(/C=C/c2ccc([N+](=O)[O-])cc2)n1`, 47.8%; to `O=[N+]([O-])c1cccc(/C=N\Nc2ccccc2)c1`, 20.1%.
